# From the supplement of paper PMC12067093, “Discovery and optimisation of a covalent ligand for TRIM25 and its application to targeted protein ubiquitination” (Chemical Science, 2025)
# Of roughly 21,000 targets only a part is listed; those with the largest changes were picked by preference.
# Compound: CC1Cc2ccccc2N1C(=O)C1CCCN(C1)C(=O)CCl (mixture of isomers) [TRIM25 ligand 11 (diastereomer mixture)]
# Experiment: probe-labelled cysteine peptide fold change vs DMSO (competition) (log2 fold change); higher = less target engagement (more negative = stronger competition)
# Settings: THP-1, incubation time: 4 h
# 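Also: competitive chemoproteomic profiling in live THP-1 cells with an iodoacetamide desthiobiotin (IA-DTB) probe, comparing probe-labelled peptide intensities in compound-treated cells against DMSO-treated controls.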
# UniProt Q8IY92, sequence (Q8IY92 whole entry, looked up): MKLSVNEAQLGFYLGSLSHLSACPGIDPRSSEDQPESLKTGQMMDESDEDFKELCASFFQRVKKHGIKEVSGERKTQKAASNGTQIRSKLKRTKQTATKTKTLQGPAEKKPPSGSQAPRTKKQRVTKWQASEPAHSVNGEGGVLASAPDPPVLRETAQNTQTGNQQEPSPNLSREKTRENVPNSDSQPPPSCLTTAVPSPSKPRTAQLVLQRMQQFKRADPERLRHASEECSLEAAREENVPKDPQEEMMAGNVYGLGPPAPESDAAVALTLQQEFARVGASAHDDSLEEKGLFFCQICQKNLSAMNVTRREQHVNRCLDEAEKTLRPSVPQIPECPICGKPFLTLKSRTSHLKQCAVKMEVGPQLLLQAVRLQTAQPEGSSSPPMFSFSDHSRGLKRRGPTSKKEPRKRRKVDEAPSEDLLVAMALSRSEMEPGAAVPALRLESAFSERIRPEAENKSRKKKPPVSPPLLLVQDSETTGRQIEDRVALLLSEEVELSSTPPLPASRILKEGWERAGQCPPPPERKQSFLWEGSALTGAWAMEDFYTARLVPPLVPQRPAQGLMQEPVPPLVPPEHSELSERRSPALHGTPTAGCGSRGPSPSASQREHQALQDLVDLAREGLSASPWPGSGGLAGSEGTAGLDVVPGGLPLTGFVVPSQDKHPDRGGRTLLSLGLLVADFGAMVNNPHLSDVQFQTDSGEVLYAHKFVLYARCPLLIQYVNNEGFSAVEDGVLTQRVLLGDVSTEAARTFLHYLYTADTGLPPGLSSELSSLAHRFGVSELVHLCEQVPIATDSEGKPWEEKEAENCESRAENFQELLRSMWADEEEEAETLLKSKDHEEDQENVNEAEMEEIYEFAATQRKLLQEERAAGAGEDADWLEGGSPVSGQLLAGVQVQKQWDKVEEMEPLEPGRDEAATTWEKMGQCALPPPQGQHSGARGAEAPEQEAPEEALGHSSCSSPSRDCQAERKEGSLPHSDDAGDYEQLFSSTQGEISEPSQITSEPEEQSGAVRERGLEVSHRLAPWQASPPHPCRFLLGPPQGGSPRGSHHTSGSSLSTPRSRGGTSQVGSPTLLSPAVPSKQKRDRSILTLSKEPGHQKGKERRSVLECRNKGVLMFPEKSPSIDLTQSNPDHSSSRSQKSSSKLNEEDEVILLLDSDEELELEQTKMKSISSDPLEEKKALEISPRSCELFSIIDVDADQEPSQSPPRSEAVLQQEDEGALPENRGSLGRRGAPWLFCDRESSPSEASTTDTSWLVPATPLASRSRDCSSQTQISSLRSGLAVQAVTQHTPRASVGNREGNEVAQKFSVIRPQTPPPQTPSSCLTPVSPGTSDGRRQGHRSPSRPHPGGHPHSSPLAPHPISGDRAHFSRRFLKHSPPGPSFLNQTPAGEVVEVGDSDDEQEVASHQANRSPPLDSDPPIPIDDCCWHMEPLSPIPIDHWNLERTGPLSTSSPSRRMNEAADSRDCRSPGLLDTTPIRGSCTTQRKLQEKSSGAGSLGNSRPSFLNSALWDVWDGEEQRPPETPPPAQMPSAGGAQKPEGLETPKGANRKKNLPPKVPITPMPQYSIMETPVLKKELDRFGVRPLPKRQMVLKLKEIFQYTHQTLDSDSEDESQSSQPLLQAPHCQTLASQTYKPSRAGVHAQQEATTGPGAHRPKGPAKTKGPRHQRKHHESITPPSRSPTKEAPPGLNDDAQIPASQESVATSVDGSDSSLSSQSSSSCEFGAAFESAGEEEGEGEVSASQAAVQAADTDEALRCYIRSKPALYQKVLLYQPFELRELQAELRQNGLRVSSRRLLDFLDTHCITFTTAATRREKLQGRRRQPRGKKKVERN
# UniProt Q68CR1, sequence (Q68CR1 whole entry): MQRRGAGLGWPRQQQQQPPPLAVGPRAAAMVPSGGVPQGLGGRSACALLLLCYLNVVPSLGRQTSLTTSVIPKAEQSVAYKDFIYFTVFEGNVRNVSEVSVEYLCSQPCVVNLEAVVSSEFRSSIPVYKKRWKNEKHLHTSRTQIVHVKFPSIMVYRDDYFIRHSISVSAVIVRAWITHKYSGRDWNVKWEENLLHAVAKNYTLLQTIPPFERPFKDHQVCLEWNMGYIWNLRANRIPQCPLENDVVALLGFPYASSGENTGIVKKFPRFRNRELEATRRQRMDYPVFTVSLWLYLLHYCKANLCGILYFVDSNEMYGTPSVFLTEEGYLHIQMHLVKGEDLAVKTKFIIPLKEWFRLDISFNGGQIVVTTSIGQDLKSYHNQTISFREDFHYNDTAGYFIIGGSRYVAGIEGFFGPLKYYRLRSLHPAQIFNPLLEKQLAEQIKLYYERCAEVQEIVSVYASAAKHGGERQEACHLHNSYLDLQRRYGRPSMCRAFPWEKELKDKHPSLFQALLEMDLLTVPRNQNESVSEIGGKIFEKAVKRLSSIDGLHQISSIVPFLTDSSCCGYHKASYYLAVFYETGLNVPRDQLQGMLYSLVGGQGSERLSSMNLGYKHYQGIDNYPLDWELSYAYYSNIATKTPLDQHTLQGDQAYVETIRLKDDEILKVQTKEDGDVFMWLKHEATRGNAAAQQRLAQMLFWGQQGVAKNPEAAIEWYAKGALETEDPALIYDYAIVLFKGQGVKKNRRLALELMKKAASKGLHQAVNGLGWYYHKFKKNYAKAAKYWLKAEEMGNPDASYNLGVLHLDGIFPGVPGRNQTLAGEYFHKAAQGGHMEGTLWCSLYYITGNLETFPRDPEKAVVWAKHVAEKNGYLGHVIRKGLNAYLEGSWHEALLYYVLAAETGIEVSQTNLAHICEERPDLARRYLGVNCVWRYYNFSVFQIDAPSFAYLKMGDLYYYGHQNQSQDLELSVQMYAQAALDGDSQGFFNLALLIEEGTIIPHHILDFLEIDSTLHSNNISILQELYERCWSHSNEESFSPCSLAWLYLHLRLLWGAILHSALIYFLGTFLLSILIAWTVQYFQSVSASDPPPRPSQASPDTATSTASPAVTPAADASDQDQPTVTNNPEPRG
# UniProt Q9Y5X3, sequence (Q9Y5X3 whole entry, looked up): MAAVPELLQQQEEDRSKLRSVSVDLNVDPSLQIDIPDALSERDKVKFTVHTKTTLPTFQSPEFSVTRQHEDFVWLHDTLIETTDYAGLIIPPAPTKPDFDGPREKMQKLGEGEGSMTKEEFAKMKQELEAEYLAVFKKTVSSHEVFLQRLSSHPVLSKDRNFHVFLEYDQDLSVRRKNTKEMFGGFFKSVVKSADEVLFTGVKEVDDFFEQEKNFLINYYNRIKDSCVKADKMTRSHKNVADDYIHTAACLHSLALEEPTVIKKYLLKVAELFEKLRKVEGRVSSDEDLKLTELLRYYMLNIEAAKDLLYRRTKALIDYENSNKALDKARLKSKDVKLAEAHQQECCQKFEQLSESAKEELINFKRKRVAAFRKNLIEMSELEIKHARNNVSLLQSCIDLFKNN
# UniProt Q92540, sequence (Q92540 whole entry, looked up): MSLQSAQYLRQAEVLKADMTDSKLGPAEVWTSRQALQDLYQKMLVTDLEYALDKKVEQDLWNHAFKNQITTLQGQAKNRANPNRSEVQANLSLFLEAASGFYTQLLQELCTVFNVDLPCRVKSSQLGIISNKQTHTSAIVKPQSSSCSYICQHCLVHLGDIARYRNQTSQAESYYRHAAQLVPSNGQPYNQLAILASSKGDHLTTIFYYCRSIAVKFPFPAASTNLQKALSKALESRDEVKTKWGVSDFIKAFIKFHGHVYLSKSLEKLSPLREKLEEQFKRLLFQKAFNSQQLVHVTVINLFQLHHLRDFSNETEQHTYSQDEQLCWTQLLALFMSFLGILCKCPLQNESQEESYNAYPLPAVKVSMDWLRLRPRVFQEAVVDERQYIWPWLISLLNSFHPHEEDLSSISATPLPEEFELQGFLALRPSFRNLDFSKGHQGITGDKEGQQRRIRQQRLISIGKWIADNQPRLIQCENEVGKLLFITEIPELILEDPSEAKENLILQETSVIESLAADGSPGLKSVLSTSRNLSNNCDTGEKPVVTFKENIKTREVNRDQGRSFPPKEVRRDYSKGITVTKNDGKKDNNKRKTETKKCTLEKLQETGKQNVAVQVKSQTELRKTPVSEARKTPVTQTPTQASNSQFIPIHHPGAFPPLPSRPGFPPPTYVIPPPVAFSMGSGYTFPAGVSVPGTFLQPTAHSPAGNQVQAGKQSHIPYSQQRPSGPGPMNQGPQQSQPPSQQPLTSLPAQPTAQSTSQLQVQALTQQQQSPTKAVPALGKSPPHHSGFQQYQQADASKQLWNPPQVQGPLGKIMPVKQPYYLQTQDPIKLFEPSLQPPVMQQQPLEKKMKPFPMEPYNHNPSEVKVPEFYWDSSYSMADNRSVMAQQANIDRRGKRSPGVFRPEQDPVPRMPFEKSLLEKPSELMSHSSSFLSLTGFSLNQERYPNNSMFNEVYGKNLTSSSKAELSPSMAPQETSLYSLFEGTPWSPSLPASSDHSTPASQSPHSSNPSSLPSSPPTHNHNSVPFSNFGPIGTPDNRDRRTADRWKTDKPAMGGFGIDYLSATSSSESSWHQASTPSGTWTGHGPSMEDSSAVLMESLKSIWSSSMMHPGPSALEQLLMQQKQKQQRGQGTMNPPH
# UniProt Q13884, sequence (Q13884 whole entry, looked up): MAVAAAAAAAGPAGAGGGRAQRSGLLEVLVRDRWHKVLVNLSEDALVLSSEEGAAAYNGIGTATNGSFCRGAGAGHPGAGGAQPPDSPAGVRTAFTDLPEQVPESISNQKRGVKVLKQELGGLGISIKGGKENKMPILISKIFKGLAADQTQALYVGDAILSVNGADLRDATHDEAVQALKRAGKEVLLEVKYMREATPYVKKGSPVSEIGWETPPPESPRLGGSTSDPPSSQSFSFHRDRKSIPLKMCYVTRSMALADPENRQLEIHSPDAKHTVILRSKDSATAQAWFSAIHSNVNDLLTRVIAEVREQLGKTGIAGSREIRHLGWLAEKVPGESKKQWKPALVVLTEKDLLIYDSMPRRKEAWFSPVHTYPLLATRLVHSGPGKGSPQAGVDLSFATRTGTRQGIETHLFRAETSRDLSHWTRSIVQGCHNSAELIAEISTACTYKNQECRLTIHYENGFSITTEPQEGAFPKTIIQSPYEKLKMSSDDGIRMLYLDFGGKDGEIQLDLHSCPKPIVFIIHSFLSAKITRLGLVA
Target,probe-labelled cysteine peptide fold change (10 µM),probe-labelled cysteine peptide fold change (50 µM)
SLX4_Q8IY92_786_FGVSELVHLCEQVPIATDSEGKPWEEK (UniProt Q8IY92),0.00222,0.116
RRAGB_Q5VZM2_185_IFCLVHK (UniProt Q5VZM2),0.162,0.183
SLU7_O95391_445_CCHSFFK (UniProt O95391),0.132,0.191
SIGIRR_Q6IA17_174_LYDAYVSYSDCPEDR (UniProt Q6IA17),0.24,-0.151
SDF2_Q99470_137_NLHSHHFTSPLSGNQEVSAFGEEGEGDYLDDWTVLCNGPYWVR (UniProt Q99470),0.298,0.622
SON_P18583_2070_ANAAAMCAK (UniProt P18583),0.0129,-0.103
SPECC1_Q5M775_633_EICDHQAEQLSR (UniProt Q5M775),-0.00943,-0.0553
SMARCB1_Q12824_147_NSQWVPTLPNSSHHLDAVPCSTTINR (UniProt Q12824),-0.0549,-0.612
SLMAP_Q14BN4_120_KVTHGCIVSTIK (UniProt Q14BN4),-0.0304,0.0755
SACS_Q9NZJ4_3694_QCDVLQLLWTSCPILPEK (UniProt Q9NZJ4),-0.00918,-0.0315
SMAD4_Q13485_127_CDSVCVNPYHYER (UniProt Q13485),0.000739,0.0905
SEL1L3_Q68CR1_475_QEACHLHNSYLDLQR (UniProt Q68CR1),-0.0373,-0.0246
SETDB1_Q15047_1207_QFYDGEESCYIIDAK (UniProt Q15047),-0.0777,-0.0706
SEC61A1_P61619_13_FLEVIKPFCVILPEIQKPERK (UniProt P61619),-0.291,-0.191
SMAD9_O15198_93_GLPHVIYCR<|>SMAD3_Q15796_89_GLPHVIYCR<|>SMAD2_Q99717_129_GLPHVIYCR (UniProt Q99717+Q15796+O15198),-0.076,-0.0521
SMAD4_Q13485_391_GVQLECK (UniProt Q13485),0.0468,0.21

Target,probe-labelled cysteine peptide fold change (10 µM),probe-labelled cysteine peptide fold change (50 µM)
S100A8_P05109_42_LLETECPQYIR (UniProt P05109),-0.0697,-0.229
SLC4A1AP_Q9BWU0_399_EGEELEYEFDEQGHSTWLCR (UniProt Q9BWU0),-0.0527,0.0332
SAFB2_Q14151_224_ILDILGETCK<|>SAFB_Q15424_225_ILDILGETCK (UniProt Q15424+Q14151),-0.021,-0.165
SBF1_O95248_987_SCTFQLLK (UniProt O95248),-0.0361,0.064
SCAF11_Q99590_752_QMNENSVTHCSENNMPSSDLADEK (UniProt Q99590),0.00365,-0.727
SMG7_Q92540_537_NLSNNCDTGEKPVVTFK (UniProt Q92540),-0.036,-0.226
SNX5_Q9Y5X3_250_NVADDYIHTAACLHSLALEEPTVIKK (UniProt Q9Y5X3),-0.0814,-0.118
SH3GLB1_Q9Y371_304_ECSGSR (UniProt Q9Y371),-0.137,0.575
SLC2A9_Q9NRM0_36_ALLECDHLR (UniProt Q9NRM0),-0.0472,-0.18
SNTB1_Q13884_515_DGEIQLDLHSCPKPIVFIIHSFLSAK (UniProt Q13884),-0.207,0.302
SAMD4B_Q5PRF9_20_GWNECEQTVALLSLLK<|>SAMD4A_Q9UPU9_20_GWNECEQTVALLSLLK (UniProt Q9UPU9+Q5PRF9),-0.204,0.121
SHCBP1_Q8NEM2_591_VDLEELIECATGK (UniProt Q8NEM2),0.088,-0.228
S100A10_P60903_62_DLDQCR (UniProt P60903),-0.0944,-0.0317
SETDB1_Q15047_781_RLEECLPTGVYECNKR (UniProt Q15047),-0.124,-0.00361
SNX27_Q96L92_432+434_TCEGYNEIIFPHCACDSR (UniProt Q96L92),0.835,0.695
SPATA5L1_Q9BVQ7_104_LLLVPCPPLRR (UniProt Q9BVQ7),-0.0644,0.126
